Results from PubChem BioAssay (NCATS).
Results filed as inconclusive are left out. Calls of active or inactive are those of the source. Unless noted, calls come from the whole dose curve; as a rule, active = well fitted curve in the direction sought with a large enough effect; inconclusive = small, poorly fitted or top-dose-only effect, or another doubt; inactive = no such curve, though single readings can be large; an effect the other way counts as inactive or inconclusive. Residues, ends and D or L forms follow the SMILES beside them. *: point of attachment. Cbz = O=C(OCc1ccccc1)*

What was measured:
[1] = biological target: Lysosomal alpha-glucosidase (Homo sapiens) (UniProt P10253); assay: Confirmation of Inhibitors and Activators of Purified Human alpha-Glucosidase (AID 2115; active = well fitted curve in either direction with a large enough effect); conditions: purified human GAA enzyme activity
From the text: NIH Chemical Genomics Center [NCGC]
NIH Molecular Libraries Probe Production centers Network [MLPCN]
Assay Submitter (PI): Wei Zheng
Alpha-glucosidase is responsible for hydrolysis of terminal, non-reducing 1,4-linked alpha-D-glucose residues with release of alpha-D-glucose. It is a lysosomal hydrolase that is required for the degradation of a small percentage (1-3%) of cellular glycogen in human. Deficiency of this enzyme results in glycogen-storage disease type II (GSDII), also referred to as Pompe disease, an autosomal recessive disorder. Structurally normal glycogen is accumulated in lysosomes and cytoplasm in affected patients, primarily in muscle tissues. Excessive glycogen storage within lysosomes may interrupt normal functioning of other organelles and leads to cellular injury. In turn, this leads to enlargement and dysfunction of the entire organ involved (eg, cardiomyopathy and muscle weakness). […]
This is a fluorogenic enzyme assay with 4-methylumbelliferyl-alpha-D-[…] as the substrate and human […] as the enzyme preparation. […] 4-methyllumbelliferone, can be excited at 365 nm and emits at 440 nm which can be detected by a standard fluorescence plate reader. […] The AC50 values were determined from concentration-response data modeled with the standard Hill equation. […]
(6) Detect the assay plate in a ViewLux plate reader (PerkinElmer) with Ex=365 nm and Em=440nm. […]

[2] = qHTS for differential inhibitors of proliferation of Plasmodium falciparum line D10 (AID 1877); conditions: series mostly up to 28.7 µM;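 note: parasites grown with compound for 72 h before DNA staining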; note: potency is the fitted concentration of half-maximal effect
[3] = qHTS for differential inhibitors of proliferation of Plasmodium falciparum line Dd2 (AID 1882); conditions: Potency: Plasmodium falciparum Dd2 proliferation inhibition; series mostly up to 28.7 µM; note: nearly all actives have a fitted effect of over 65% in size; note: potency is the fitted concentration of half-maximal effect
Summary of the method: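 Dd2-infected erythrocytes (0.3% parasitemia, 2.5% hematocrit final) incubated with compound 72 h at 37 C, 5% CO2; lysed with saponin/Triton buffer containing SYBR Green I, incubated overnight in the dark, then read by fluorescence (485/535 nm). Normalized to 0.29 uM artemisinin and DMSO.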

[4] = qHTS for differential inhibitors of proliferation of Plasmodium falciparum line W2 (AID 1883); conditions: Potency: Plasmodium falciparum W2 proliferation inhibition; series mostly up to 28.7 µM;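 note: parasites grown with compound for 72 h before lysis and staining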; note: potency is the fitted concentration of half-maximal effect
[5] = qHTS for differential inhibitors of proliferation of Plasmodium falciparum line HB3 (AID 1886); conditions: Potency: Plasmodium falciparum HB3 proliferation inhibition; series mostly up to 28.7 µM;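 note: parasites grown with compound for 72 h before SYBR Green readout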; note: potency is the fitted concentration of half-maximal effect
[6] = biological target: Ferritin light chain (Equus caballus) (UniProt P02791); assay: qHTS Validation Assay for Identification of Novel General Anesthetics (AID 2323); conditions: horse apoferritin, anesthetic-site fluorescent probe displacement; series mostly up to 76.9 µM
Summary of the method: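 Apoferritin from horse spleen (10 uM) was mixed with 1-aminoanthracene at 50% saturation in PBS, then compounds were added. After 10 min at room temperature, fluorescence was read (ex 380 nm, em 535 nm) and normalized to free-probe and complex controls.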

[7] = biological target: ATP-dependent DNA helicase Q1 (Homo sapiens) (UniProt P46063); assay: qHTS Validation Assay for Inhibitors of RecQ-Like Dna Helicase 1 (RECQ1) (AID 2353); conditions: recombinant RECQ1 helicase DNA unwinding assay; series mostly up to 25.6 µM
Summary of the method: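 50 nM RECQ1T1 preincubated 15 min with compound in Tris pH 8.0 buffer with MgCl2, DTT, Tween-20 and 2.5 ug/ml poly(dI-dC); started with 200 nM TAMRA/BHQ-2 forked duplex and 2 mM ATP. Unwinding read as fluorescence (525/598 nm), two reads 2 h apart.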

[8] = qHTS Assay for Modulators of Human Peripheral Myelin Protein 22 (PMP22) Expression/Activity (AID 1967; active = well fitted curve in the direction sought with a large enough effect in the signal ratio; the % refers to the signal ratio); conditions: Cell-based PMP22 reporter, dual-color luciferase ratio, 0% = compound-free control cells, mouse Pmp22 promoter in mouse Schwann cells; series mostly up to 115 µM
Summary of the method: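 Quantitative HTS in a mouse Schwann cell line expressing dual click beetle luciferases: Pmp22 promoter (green) and control EF-alpha promoter (red). After 24h treatment, corrected green/red signal ratio gave %Activity relative to untreated cells.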

[9] = biological target: RecQ-like DNA helicase BLM (Homo sapiens) (UniProt P54132); assay: qHTS Validation Assay for Inhibitors of Bloom's syndrome helicase (BLM) (AID 2364); conditions: BLM helicase DNA unwinding, fluorescence, in vitro; series mostly up to 57.1 µM
Summary of the method: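 Forked 20-bp duplex substrate (200 nM, TAMRA/BHQ-2) plus 2 mM ATP added after 15 min compound preincubation with 50 nM enzyme, pH 8.0, poly(dI-dC) 2.5 ug/ml. Strand separation followed by fluorescence (525/598 nm) over 2 h, normalized to enzyme-free and DMSO controls.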

Measured: Potency

Sequence of Ferritin light chain (Equus caballus) (P02791 2-175 limits assumed): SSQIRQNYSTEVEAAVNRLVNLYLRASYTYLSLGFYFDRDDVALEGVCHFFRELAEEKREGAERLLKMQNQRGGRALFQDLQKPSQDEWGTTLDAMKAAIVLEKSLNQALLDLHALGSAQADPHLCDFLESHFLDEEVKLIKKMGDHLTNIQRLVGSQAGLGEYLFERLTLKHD
Sequence of ATP-dependent DNA helicase Q1 (Homo sapiens) (P46063 whole entry, looked up): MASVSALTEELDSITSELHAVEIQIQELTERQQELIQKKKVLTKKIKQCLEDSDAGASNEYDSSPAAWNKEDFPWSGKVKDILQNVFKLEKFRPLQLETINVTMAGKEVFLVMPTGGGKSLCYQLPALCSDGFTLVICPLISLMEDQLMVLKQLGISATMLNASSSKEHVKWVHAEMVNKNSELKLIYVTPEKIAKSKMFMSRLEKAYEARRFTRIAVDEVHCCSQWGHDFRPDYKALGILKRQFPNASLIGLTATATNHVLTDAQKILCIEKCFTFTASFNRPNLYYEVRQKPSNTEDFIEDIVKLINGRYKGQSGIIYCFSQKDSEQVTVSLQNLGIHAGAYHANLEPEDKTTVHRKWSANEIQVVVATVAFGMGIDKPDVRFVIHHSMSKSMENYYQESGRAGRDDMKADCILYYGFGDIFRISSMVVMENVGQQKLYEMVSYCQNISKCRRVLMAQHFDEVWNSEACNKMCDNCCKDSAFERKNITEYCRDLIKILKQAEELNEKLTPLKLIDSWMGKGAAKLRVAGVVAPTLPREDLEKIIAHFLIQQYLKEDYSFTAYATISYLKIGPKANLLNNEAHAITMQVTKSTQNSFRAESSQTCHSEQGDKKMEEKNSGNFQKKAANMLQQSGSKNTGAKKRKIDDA
Sequence of RecQ-like DNA helicase BLM (Homo sapiens) (P54132 whole entry, looked up): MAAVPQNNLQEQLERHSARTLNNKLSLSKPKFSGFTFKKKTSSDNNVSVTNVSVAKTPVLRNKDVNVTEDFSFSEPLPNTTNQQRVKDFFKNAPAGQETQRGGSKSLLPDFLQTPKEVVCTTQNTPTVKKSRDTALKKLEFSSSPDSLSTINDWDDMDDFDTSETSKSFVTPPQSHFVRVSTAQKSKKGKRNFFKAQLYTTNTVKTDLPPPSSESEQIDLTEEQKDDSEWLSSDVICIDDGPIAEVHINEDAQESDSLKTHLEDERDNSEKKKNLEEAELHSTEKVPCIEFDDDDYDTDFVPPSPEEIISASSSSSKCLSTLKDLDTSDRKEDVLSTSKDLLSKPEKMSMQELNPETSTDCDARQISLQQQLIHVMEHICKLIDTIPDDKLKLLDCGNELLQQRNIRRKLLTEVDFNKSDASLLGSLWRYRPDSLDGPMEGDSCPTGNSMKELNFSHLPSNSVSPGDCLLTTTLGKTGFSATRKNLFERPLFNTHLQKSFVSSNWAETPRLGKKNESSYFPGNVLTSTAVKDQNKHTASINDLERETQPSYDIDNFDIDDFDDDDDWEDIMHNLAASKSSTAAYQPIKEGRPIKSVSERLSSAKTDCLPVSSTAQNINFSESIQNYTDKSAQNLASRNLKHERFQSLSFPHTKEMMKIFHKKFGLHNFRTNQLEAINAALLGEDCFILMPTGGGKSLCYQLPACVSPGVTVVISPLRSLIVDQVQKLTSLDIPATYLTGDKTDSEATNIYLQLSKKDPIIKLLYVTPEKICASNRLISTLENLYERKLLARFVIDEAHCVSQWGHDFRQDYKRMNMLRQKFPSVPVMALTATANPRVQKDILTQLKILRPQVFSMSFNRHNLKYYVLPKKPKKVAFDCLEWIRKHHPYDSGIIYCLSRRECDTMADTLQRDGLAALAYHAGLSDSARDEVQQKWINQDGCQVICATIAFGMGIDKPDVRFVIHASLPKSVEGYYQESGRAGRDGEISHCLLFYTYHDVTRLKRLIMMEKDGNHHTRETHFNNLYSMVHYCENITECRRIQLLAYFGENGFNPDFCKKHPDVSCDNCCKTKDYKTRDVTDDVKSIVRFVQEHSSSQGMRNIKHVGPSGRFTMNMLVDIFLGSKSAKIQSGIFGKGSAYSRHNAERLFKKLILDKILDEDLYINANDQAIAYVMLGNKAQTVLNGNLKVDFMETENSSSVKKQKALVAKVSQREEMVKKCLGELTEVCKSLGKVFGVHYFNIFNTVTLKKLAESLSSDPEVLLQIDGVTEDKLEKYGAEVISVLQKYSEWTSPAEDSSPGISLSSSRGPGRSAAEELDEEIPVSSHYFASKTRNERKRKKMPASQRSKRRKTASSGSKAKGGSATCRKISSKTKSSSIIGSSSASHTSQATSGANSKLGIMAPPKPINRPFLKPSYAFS

OC[C@H]1NC[C@@H](O)[C@@H]1O
inactive: [1]

N[C@@H](CCCC(=O)O)C(=O)O
not listed: [1] | [8] | [9]
inactive: all other assays above

CC(C)[C@H](NC(=O)OCc1ccccc1)C(=O)N[C@H](C=O)Cc1ccccc1 (Cbz-Val-Phe-aldehyde)
inactive: [6] | [7]
active: [2] 8.91 µM | [3] 4.47 µM | [4] 2.82 µM | [5] 5.01 µM

C=CCN1CCc2c(cc(O)c(O)c2Br)[C@@H](c2ccccc2)C1
active: [2] 11.2 µM | [3] 8.91 µM | [4] 3.98 µM | [5] 7.08 µM
inactive: [6] | [7]

CC1C(=O)N(C)C(=O)c2nc[nH]c21 (configuration not stated)
not listed: [1] | [8] | [9]
inactive: all other assays above

Cc1nc(N=Nc2ccc(C(=O)O)cc2)c(COP(=O)(O)O)c(C=O)c1O
not listed: [1] | [8] | [9]
inactive: all other assays above

CCCCS(=N)(=O)CC[C@H](N)C(=O)O (some centres not stated)
inactive: [2] | [3] | [5] | [6] | [7]
active: [4] 8.91 µM

N#CC(=C(\N)Sc1ccccc1N)/C(C#N)=C(/N)Sc1ccccc1N
active: [2] 2 µM | [3] 7.08 µM | [4] 2.82 µM | [5] 4.47 µM
inactive: [8] | [7]

NC(=O)CNCCC(c1ccccc1)c1ccccc1
active: [3] 4.47 µM | [4] 2.24 µM
inactive: [2] | [5] | [6] | [7]

C=CCn1c(=O)c2c(nc(-c3ccc(S(=O)(=O)O)cc3)n2C)n(C)c1=O
not listed: [1] | [6] | [9]
inactive: all other assays above

CC(=O)N[C@@H](Cc1c[nH]c2ccccc12)C(=O)OCc1cc(C(F)(F)F)cc(C(F)(F)F)c1
not listed: [1] | [6] | [9]
inactive: all other assays above

[Li+]
not listed: [1] | [6]
inactive: all other assays above

CC(C)NC[C@H](O)COc1ccc(CC(N)=O)cc1
not listed: [1] | [8] | [9]
inactive: all other assays above

N[C@@H](CCC(=O)N[C@H](CSN=O)C(=O)NCC(=O)O)C(=O)O
not listed: [1] | [8] | [9]
inactive: all other assays above

Oc1ccc(Cn2cc[nH]c2=S)cc1
not listed: [1] | [8] | [9]
inactive: all other assays above

CC(N)=O
not listed: [1] | [8] | [9]
inactive: all other assays above

NC(N)=N[C@@H](CCC(=O)O)C(=O)O
not listed: [1] | [8] | [9]
inactive: all other assays above

N[C@H]1CONC1=O
not listed: [1] | [8] | [9]
inactive: all other assays above

CC(N)(C(=O)O)c1ccc(C(=O)O)cc1 (configuration not stated)
not listed: [1] | [8] | [9]
inactive: all other assays above

COc1ccc2c(c1)c(CC(=O)O)c(C)n2C(=O)c1ccccc1
not listed: [1] | [6] | [9]
inactive: all other assays above

O=C(O)/C=C/c1cnc[nH]1
not listed: [1] | [6] | [9]
inactive: all other assays above

O=C(O)c1ccccc1Nc1ccccc1
not listed: [1] | [8] | [9]
inactive: all other assays above

CCC1(O)CC2CN(CCc3c([nH]c4ccccc34)[C@@](C(=O)OC)(c3cc4c(cc3OC)N(C=O)C3[C@]45CCN4CC=C[C@@](CC)([C@@H](OC(C)=O)[C@]3(O)C(=O)OC)[C@H]45)C2)C1 (some centres not stated)
inactive: [6] | [7]
active: [2] 0.224 µM | [3] 0.1 µM | [4] 0.0501 µM | [5] 1.78 µM

CC1=C(C(=O)O)N2C(=O)[C@@H](NC(=O)C(N)C3=CCC=CC3)[C@H]2SC1 (some centres not stated)
not listed: [1] | [8] | [9]
inactive: all other assays above

C=CCN1CCc2cc(O)c(O)cc2C(c2ccccc2)C1 (configuration not stated)
inactive: [6] | [7]
active: [2] 11.2 µM | [3] 12.6 µM | [4] 7.94 µM | [5] 11.2 µM

COc1cc(C(O)C(=O)O)ccc1O (configuration not stated)
not listed: [1] | [8] | [9]
inactive: all other assays above

N[C@H](C(=O)O)c1cc(O)cc(O)c1
not listed: [1] | [8] | [9]
inactive: all other assays above

O=C(O)C1=CCCN(CCON=C(c2ccccc2)c2ccccc2)C1
inactive: [2] | [3] | [5] | [6] | [7]
active: [4] 5.62 µM

CCC1(O)CC2CN(CCc3c([nH]c4ccccc34)[C@@](C(=O)OC)(c3cc4c(cc3OC)N(C)C3[C@]45CCN4CC=C[C@@](CC)([C@@H](OC(C)=O)[C@]3(O)C(=O)OC)[C@H]45)C2)C1 (some centres not stated)
active: [2] 5.01 µM | [3] 0.398 µM | [4] 0.794 µM | [5] 2.82 µM
inactive: [6] | [7]

NC(=O)CC[C@H](N)C(=O)O
not listed: [1] | [8] | [9]
inactive: all other assays above

NS(=O)(=O)c1cccc2c1c([N+](=O)[O-])cc1nc(O)c(O)nc12
inactive: [2] | [3] | [5] | [8] | [7]
active: [4] 11.2 µM
